Compound activity from PubChem BioAssay.
Gal4-VP16 FLuc = counter-screen for ROR gamma inhibitors: Gal4-VP16 reporter | Drosophila S2 Gal4-VP16 UAS-luciferase, luminescence, 20 h | Potency, µM (top dose mostly 53.6 µM), inactives show at the top dose activity, negative = inhibition, actives largely listed as inhibitors | hit rate 3.5% among 310,000 | AID 2546;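 note: Gal4-VP16 expression switched on by copper sulfate through the metallothionein promoter; nearly all actives have a fitted effect of over 50% in size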
RORg inh = ROR gamma (mouse) transcription inhibition | P51450 | hit rate 5.4% among 310,000 | Potency, µM (series often up to 53.6 µM), for inactives: at the highest dose activity change, negative = inhibition, usual class: inhibitors | Drosophila S2 Gal4-RORgamma UAS-luciferase reporter, 20 h; note: nearly all actives have a fitted effect of over 60% in size
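Luciferase reporter read in Schneider cells carrying Gal4-RORγ (mouse) and UAS-Photinus luciferase; cells given compound 1 h before 700 uM copper sulfate induction, then incubated 20 h at ambient temperature.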
ELG1 repair inh = ELG1-dependent DNA repair inhibition; hit rate 2.3% among 330,000; Potency, µM (series often up to 46.1 µM), for the others: at the top dose activity change, negative = inhibition, actives largely listed as inhibitors; AID 504467; HEK293T ELG1-luciferase reporter, luminescence, 16 h; DNA damage induced by 5-fluorouridine; note: nearly all actives have a fitted effect of over 55% in size
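Overnight (16 hr) co-exposure of 2,000 cells/well to 5-fluorouridine and compound at 37 °C preceded detection. Luciferase was quantified via ONE-Glo luminescence; loss of signal denotes inhibition.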
TDP1 cell noCPT = qHTS for Inhibitors of human tyrosyl-DNA phosphodiesterase 1 (TDP1): qHTS in cells in absence of CPT. DT40 Tdp1-/- hTDP1 cells, no CPT, ATP luminescence, 48 h. Potency, µM (doses to about 46.2 µM), for the others: at the top dose activity change, negative = growth inhibition, most hits filed as inhibitors. hit rate 15% among 420,000; note: nearly all actives have a fitted effect of over 55% in size
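Chicken DT40 Tdp1-/- cells stably complemented with human TDP1 were seeded at 400 cells/well with DMSO in place of 20 nM camptothecin. After compound pinning, cells grew at least 48 hr at 37 °C; viability read by CellTiter-Glo luminescence.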
DT40 TDP1 CPT = growth inhibition of DT40 Tdp1-/-;hTDP1 cells with camptothecin (screen for TDP1 inhibitors). chicken DT40 Tdp1-/-;hTDP1 cells + 20 nM CPT, ATP luminescence, 48 h. Potency, µM (doses to about 46.2 µM), for the others: at the top dose activity change, negative = growth inhibition, hits mostly inhibitors. hit rate 12% among 420,000; note: nearly all actives have a fitted effect of over 55% in size
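Chicken DT40 Tdp1-/- cells complemented with human TDP1, 400 cells/well, exposed to compounds plus 20 nM camptothecin for at least 48 h at 37 C; viability read as ATP content by CellTiter-Glo luminescence.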
ALOX12 inh = ALOX12 (human) lipoxygenase inhibition; P18054; Potency, µM (top dose mostly 108 µM), inactives show top-dose activity change, negative = inhibition, hits mostly inhibitors; hit rate 1.1% among 580,000; purified 12hLO, xylenol orange hydroperoxide absorbance
Target sequence (P18054 whole entry, looked up): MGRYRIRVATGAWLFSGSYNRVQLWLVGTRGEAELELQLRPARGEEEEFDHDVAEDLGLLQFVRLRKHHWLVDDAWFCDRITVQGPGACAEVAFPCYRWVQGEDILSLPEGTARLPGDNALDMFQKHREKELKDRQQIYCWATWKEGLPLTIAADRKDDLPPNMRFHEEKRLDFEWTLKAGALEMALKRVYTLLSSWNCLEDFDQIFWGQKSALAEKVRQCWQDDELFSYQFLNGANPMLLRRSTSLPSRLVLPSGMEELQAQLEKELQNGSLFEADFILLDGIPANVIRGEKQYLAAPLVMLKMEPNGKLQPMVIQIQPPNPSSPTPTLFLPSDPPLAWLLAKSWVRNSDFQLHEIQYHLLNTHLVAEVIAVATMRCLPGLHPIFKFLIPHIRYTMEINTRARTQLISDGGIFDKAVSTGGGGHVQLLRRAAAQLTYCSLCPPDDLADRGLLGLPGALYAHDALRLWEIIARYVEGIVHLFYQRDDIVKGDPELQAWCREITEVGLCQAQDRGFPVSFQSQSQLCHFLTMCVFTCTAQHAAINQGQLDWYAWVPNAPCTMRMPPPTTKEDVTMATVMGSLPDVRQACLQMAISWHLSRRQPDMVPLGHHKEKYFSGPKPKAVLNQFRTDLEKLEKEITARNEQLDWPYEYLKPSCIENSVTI
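Purified human 12hLO at 150 nM in 25 mM Hepes, 0.01% Triton X-100, pH 7.0, preincubated 15 min at room temperature with compound. Reaction started with 40 uM arachidonic acid, 30 min at room temperature. Hydroperoxide measured by Fe-xylenol orange, 573/405 nm absorbance ratio.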
Starred values were filed as active, the others as inactive; ? = inconclusive; / = not tested or not shown; ! = a repeat was not active; [ ] = another dose, or the depositor's remark. Compounds with a hit are over-represented: about 15% of the library has one in this group of screens. Calls come from the whole dose curve; as a rule, active = well fitted curve in the direction sought with a large enough effect; inconclusive = small, poorly fitted or top-dose-only effect, or another doubt; inactive = no such curve, though single readings can be large; an effect the other way counts as inactive or inconclusive. % is set by controls: 0 for no effect and ±100 for the full control effect; potency is the fitted concentration of half-maximal effect.

SMILES	Gal4-VP16 FLuc	RORg inh	ELG1 repair inh	TDP1 cell noCPT	DT40 TDP1 CPT	ALOX12 inh
Cc1ccc2c(Cl)cc(Cl)c(OCC(=O)NC(C)(C)C)c2n1	?	7.1µM*	?	23µM*	?	?
Cc1ccc(C)c2sc(N3CCN(C(=O)c4ccc([N+](=O)[O-])o4)CC3)nc12	/	/	4%	?	8.2µM*	4%
COCCN1C(=O)N(c2ccccc2)C(=O)C1CC(=O)Nc1cc(OC)cc(OC)c1 (configuration not stated)	-14%	-26%[1.91 µM]	-1%	11%	-16%	?
CCc1ccc(NC(=O)c2nccnc2N)cc1	/	/	/	/	/	50%
O=C(NCCn1cc(SCc2ccc(Br)cc2)c2ccccc21)c1cccs1	/	/	/	23µM*	23µM*	-4%
COc1cccc(-c2nc(NCC3CCCO3)c3ccccc3n2)c1O (configuration not stated)	-22%	2%	?	?	?	-13%
COCCn1c(=O)c2c(nc(-n3nc(C)cc3C)n2CCc2ccccc2)n(C)c1=O	/	/	/	/	/	-8%
CN(C)C(=O)CN1CCN(CC2CCCCC2)CC1	/	/	/	/	/	12%
CN(C)CCNC(=O)c1cccc(-c2cnc3c(NC=O)cc(-c4ccc(C(=O)N5CCOCC5)cc4)cn23)c1	/	/	/	12%	-1%	11%
CCOc1cc(OCC)cc(C(=O)NC(=S)Nc2cccc(C(F)(F)F)c2)c1	0%	5µM*	-1%	0%	-28%	?
Cc1ccc(S(=O)(=O)c2nc(-c3ccco3)oc2SC(C)C)cc1	-13%	0%	-1%	?	?	32µM*!
Cc1ccc2nc(NC(=O)CCCC(=O)O)sc2c1	0.79µM*	1.1µM*	-16%	?	-2%	-4%
O=C(N/N=C/c1cccc([N+](=O)[O-])c1O)c1cccs1	0.79µM*	1.1µM*	-9%	1µM*	0.73µM*	-19%
COCCNC(=O)c1cccc(Nc2nc(-c3ccccc3)c3cc(Cl)ccc3n2)c1	?	36%	21µM*	9.2µM*	15µM*	-29%
Cn1nc(C(=O)N2CC[C@H]3C(=O)NCCCCCCN(Cc4ccncc4)[C@@H]3C2)c2ccccc21	/	/	/	/	/	93%
O=C(NCC(c1cccnc1)N1CCc2ccccc21)c1cccc(F)c1 (configuration not stated)	/	/	/	21µM*	15µM*	2%
CC(C)(C)c1ccc(OCCC(=O)NCC(c2cccs2)N2CCOCC2)cc1 (configuration not stated)	/	/	-8%	?	-16%	3%
Cc1ccc(C(C)C)c(OCc2nn(CC(=O)c3ccc(OC(F)F)cc3)c3[n+]2CCCCC3)c1	2%	20%	?	0.58µM*	0.58µM*	/
CC(=O)c1cnc2nc(SCc3ccccc3)nn2c1C	1%	16%	?	10%	5%	0%
CC(C)c1nnc(C2CN(C(=O)CC3CCCC3)CC23CCOCC3)o1 (configuration not stated)	/	/	/	/	/	7%
N=C1/C(=C\c2ccc(Br)o2)C(=O)N=C2SC(CC(=O)N3CCCCC3)=NN12	4%	-11%	8%	7.3µM*	6.5µM*	-5%
COc1cc(C2=NOC(C(=O)Nc3ccc(OC(F)(F)F)cc3)C2)cc(OC)c1OC (configuration not stated)	/	/	/	/	/	-1%
CCCCNC(=O)c1ccc(NC(=O)c2ccncc2)cc1	/	/	/	/	/	54%
O=C1C(=O)c2ccccc2C([O-])=C1[n+]1ccccc1	-20%	-22%	18µM*	11%	-27%	-12%
N#C/C(=C\c1ccc(Cl)cc1)c1nc2ccccc2[nH]1	/	/	/	-15%	-5%	-12%
SMILES	Gal4-VP16 FLuc	RORg inh	ELG1 repair inh	TDP1 cell noCPT	DT40 TDP1 CPT	ALOX12 inh
CCOC(=O)C1=CCN(S(=O)(=O)c2ccccc2C)C1c1ccc(Cl)cc1 (configuration not stated)	/	/	/	15µM*	?	-21%
COc1ccc(-n2nnnc2-c2ccc(S(C)(=O)=O)cc2Cl)cc1	1%	?	?	5.2µM*	?	-1%
CC(=O)c1cccc(OCc2cc(C(=O)N3CCSCC3)no2)c1	-4%	-21%	?	-2%	-7%	2%
O=C(NCC(c1cccnc1)N1CCc2ccccc2C1)c1ccc(F)c(F)c1 (configuration not stated)	/	/	/	7.3µM*	8.2µM*	4%
CCOC(=O)c1ccc(-c2cccc(-c3cc(=O)oc4cc(OC)cc(OC)c34)c2)cc1	0%	1%	-6%	?	?	/
COc1ccc(OC)c(CCNC(=O)c2cc3c(-c4ccccc4F)nn(C)c3s2)c1	/	/	/	8.2µM*	12µM*	-16%
S=c1[nH]nc(COc2ccccc2)n1Cc1ccccc1	6.3µM*	1.6µM*	1%	?	?	?
O=C(C1=C[C@@H](c2ccc(C(F)(F)F)cc2)C[C@@H](OCCCCO)O1)N1CCCCCCC1	/	/	/	?	23µM*	?
CC1C/C(=C/c2ccco2)C(=O)/C(=C/c2ccco2)C1 (configuration not stated)	17%	31%	-19%	/	/	/
CCCCCC[N+](C)(C)CC/C=C1/c2ccccc2Sc2ccc(Cl)cc21	-27%	30%	-17%	5.8µM*	7.3µM*	?
NC(=O)C1CCCN(c2nc(-c3cccs3)nc3ccccc23)C1 (configuration not stated)	/	/	/	/	/	-2%
COc1cc(NC(=O)CC2C(=O)N(c3cccc(C)c3)C(=O)N2Cc2ccc(F)cc2)cc(OC)c1 (configuration not stated)	/	/	/	21µM*	?	-47%
COc1cc([N+](=O)[O-])ccc1NC(=S)Nc1cc(C(=O)OC(C)C)cc(C(=O)OC(C)C)c1	-2%	-21%	?	?	29µM*	?
Fc1ccc(-c2cnc([C@@H]3COCCN3Cc3cnc4ccccc4c3)[nH]2)c(F)c1	/	/	/	/	/	16%[176 µM]
